Measured values as given in ChEMBL document CHEMBL4513216, “Probing the Open Global Health Chemical Diversity Library for Multistage-Active Starting Points for Next-Generation Antimalarials” (ACS Infect Dis, 2020).
About 8,600 (12%) of roughly 69,000 compounds showed an effect of 50% or more. What follows is part of a selection rich in strong results, with near analogues and random picks from the rest.

System: Plasmodium berghei
Test: Screen against P. berghei liver stage (PbLuc), transformed with Luciferase, at 10uM
Type: functional, HepG2
Settings: tested at 10 uM

First: Cc1nn(CC(=O)Nc2ccon2)cc1Br
Second: CCCC(=O)Nc1cnn(CC(=O)Nc2ccc(SC)cc2)c1
The INHIBITION of the first is higher: 20.1% for the first, 14.3% for the second.

Compared with `CN1CCC(N(CCc2ccccc2)C(=O)c2ccoc2)CC1`, `O=C(NCC(=O)N1CCCC(c2ccccc2)CC1)c1ccoc1` (configuration not stated) is lower in INHIBITION: 32.8% for the first, 23.4% for the second.

Compared with `CC(=O)N1CCC(C)(c2cc[nH]n2)CC1`, `CC(=O)N1CCN(C(=O)c2ccc(Sc3ccccn3)cc2)CC1` is lower in INHIBITION: 35% for the first, 14.4% for the second.

Compared with `CN1CCN(CC(NCc2ccc(F)c(F)c2)c2ccccc2)CC1` (configuration not stated), `Cn1nccc1C1CCN(CC(O)c2cccc(F)c2)CC1` (configuration not stated) is higher in INHIBITION: 8.31% for the first, 20.9% for the second.

Compared with `Cc1nonc1CC(=O)N1CCC2(CCCN(C3CCOCC3)C2=O)C1` (configuration not stated), `O=C(c1n[nH]c2c1CN(C1CCOC1)CC2)N1CCOCC1` (configuration not stated) is higher in INHIBITION: -41.8% for the first, 9.97% for the second.

Compared with `CSc1ccc(CN2CCC(CCC(=O)Nc3ccccc3)CC2)cc1`, `CSc1cccc(CN2CCC(CCC(=O)Nc3ccccc3)CC2)c1` is lower in INHIBITION: 64.5% for the first, 47.7% for the second.

First: O=C(CCC1CCN(Cc2ccncc2)CC1)Nc1ccccc1Cl
Second: Cn1cc(CN2CCC(CCC(=O)Nc3ccccc3Cl)CC2)cn1
The INHIBITION of the first is higher: 70.1% for the first, 34% for the second.

Going from `CCn1ccnc1CN1CCN(CC(=O)NC2CCOCC2)CC1` to `CCn1ccnc1CN1CCN(CC(=O)NC(=O)NC2CC2)CC1`, the INHIBITION falls from 22.5% to -3.95%.

First: CCn1cc(CN2CCC(CCC(=O)Nc3ccccc3Cl)CC2)cn1
Second: CCn1ccnc1CN1CCC(CCC(=O)Nc2ccccc2Cl)CC1
The INHIBITION of the first is lower: 49.5% for the first, 71.8% for the second.

Going from `CCn1ccnc1CN1CCN(CC(=O)NC(C2CC2)C2CC2)CC1` to `CSc1cccc(CN2CCC(CCC(=O)NC3CC3)CC2)c1`, the INHIBITION falls from 51.85% to 35.4%.

First: Cn1ccnc1CN1CCC(CCC(=O)Nc2ccccc2Cl)CC1
Second: O=C(CCC1CCN(Cc2ncc[nH]2)CC1)Nc1ccccc1Cl
The INHIBITION of the first is lower: 9.72% for the first, 38.5% for the second.

Going from `CN(C)CCN1C(=O)CCCC12CCCN(Cc1ccc[nH]1)C2` (configuration not stated) to `CN(C)CCOCC1CN(CCN(C)C)Cc2ccnn2C1` (configuration not stated), the INHIBITION falls from 26% to -4.23%.

Going from `Cc1cccc(C)c1Nc1noc2c1CN(C(=O)c1ccnn1C)CC2` to `CCn1cc(CN2CCCN(C(=O)c3cccn3C)CC2)cn1`, the INHIBITION falls from 45.5% to 13.6%.

Going from `O=C(C1CCC2(CCN(CC3CCOCC3)CC2)O1)N1CCCCO1` (configuration not stated) to `CN1CCC2(CCN(CC3CC3)CC2)C1=O`, the INHIBITION falls from 38.3% to 23.3%.

First: CS(=O)(=O)N1CC[C@]2(C[C@H](Oc3ccccn3)CO2)C1
Second: CN(C)CC(=O)N1CCOCC(Cc2ccccn2)C1 (configuration not stated)
The INHIBITION of the first is lower: -23.4% for the first, -20.6% for the second.

Compared with `CCc1noc(CN(CC)Cc2cc3ccc(C)cc3[nH]c2=O)n1`, `Cc1cc(C)nc(N2CC=C[C@H]2C(=O)NCc2ccc3c(c2)OCO3)n1` is higher in INHIBITION: 9.56% for the first, 25.8% for the second.

Compared with `Cc1cnn(CCC(=O)N2CCN(c3nccs3)CC2)c1`, `Cn1ccnc1CN1CC[C@H](O)[C@@H](n2ccc(=O)[nH]c2=O)CC1` is lower in INHIBITION: 23.5% for the first, 22% for the second.

First: O=C(NCCO)Nc1cnc2cc(Cl)ccc2c1O
Second: O=C(NCCCO)Nc1cnc2cc(Cl)ccc2c1O
The INHIBITION of the first is lower: 24.4% for the first, 54.4% for the second.

First: O=C(NCCCN1CCOCC1)Nc1cnc2cc(Cl)ccc2c1O
Second: CSCc1cccc(S(=O)(=O)NCCCN2CCOCC2)c1
The INHIBITION of the first is higher: 35.8% for the first, 18.5% for the second.

Going from `CNC(=O)CCN1CCCCCC1c1ccc(C)o1` (configuration not stated) to `Cc1ccc(C2CCCCCN2CCNS(C)(=O)=O)o1` (configuration not stated), the INHIBITION falls from 72.5% to 39.4%.

Going from `CNS(=O)(=O)CCCN1CCCCCC1c1ccc(C)o1` (configuration not stated) to `CS(=O)(=O)NCC1CCCCN1Cc1ccccc1C#N` (configuration not stated), the INHIBITION falls from 23.3% to -27.6%.

Compared with `Cc1ccc(NC(=O)NCC2(O)CCCC2)cc1C`, `Cc1cc(NCc2cccc(C#N)c2)ccc1C(N)=O` is higher in INHIBITION: -108% for the first, -0.759% for the second.

Going from `COc1cc(CNCC(O)c2ccc(C)cc2)cc2c1OCO2` (configuration not stated) to `COc1cc(CNCC(C)O)cc(Cl)c1OCc1ccc(C)cc1` (configuration not stated), the INHIBITION rises from -5.25% to 52.2%.

Compared with `COc1cccc(CNC(C)C)c1OCc1ccc(C)cc1`, `Cc1ccc2c(c1C)OCC2NCc1ccc(C#N)cc1` (configuration not stated) is higher in INHIBITION: 5.46% for the first, 40.9% for the second.

Compared with `NC(=O)c1c[nH]nc1NC(=O)c1ccc(Cl)cc1`, `CNC(=O)[C@@H]1C[C@@H](n2cc(-c3ccc(Cl)cc3)nn2)CN1` is higher in INHIBITION: -6.3% for the first, 43.9% for the second.

Compared with `Cc1c(NCc2ccccc2C#N)cccc1-n1cnnn1`, `Cc1ccc(NCc2ccccc2C#N)cc1-n1cnnn1` is lower in INHIBITION: 62.4% for the first, 10.6% for the second.

First: Cc1c(NCc2cccc(C#N)c2)cccc1S(=O)(=O)NC1CC1
Second: Cc1c(NCc2ccc(C#N)cc2)cccc1S(=O)(=O)NC1CC1
The INHIBITION of the first is lower: 67.5% for the first, 73.9% for the second.

Compared with `Cc1nnc(NCc2ccccc2S(=O)(=O)N(C)C)c(C#N)c1C`, `Cc1c(NCc2ccccc2C#N)cccc1S(=O)(=O)NC1CC1` is higher in INHIBITION: 15.92% for the first, 64.9% for the second.

Going from `Cc1cc(NCc2cccc(C#N)c2)ccc1Br` to `Cc1ccc(NCc2ccc(C#N)cc2)cc1-n1cnnn1`, the INHIBITION falls from 44.3% to 14.3%.

First: CC(C)N(CCNCc1ccc(C#N)cc1)C1CC1
Second: CC(C)c1cccc(S(=O)(=O)NCCCN2CCC(O)CC2)c1
The INHIBITION of the first is lower: -8.45% for the first, 62.3% for the second.

First: CC(C)CN(CC(O)c1ccccc1)C(=O)Nc1nccs1 (configuration not stated)
Second: CCN(CC)C(=O)[C@@H]1C[C@H](n2cc(-c3ccccn3)nn2)CN1
The INHIBITION of the first is lower: -10.9% for the first, 34% for the second.

First: COCCN(C)CC(=O)N1C[C@@H]2CC[C@H]1CN(C(=O)c1ccncc1)C2
Second: COCC[C@]1(O)CCN(CC(=O)NCc2ccccn2)C[C@H]1C
The INHIBITION of the first is lower: 8.57% for the first, 25.4% for the second.

First: CNC(=O)[C@H]1C[C@H]2CN(Cc3ccc(OC)cc3)C[C@@H]1O2
Second: CNC(=O)[C@@H]1C[C@H](n2cc(-c3ccc(Cl)cc3)nn2)CN1
The INHIBITION of the first is lower: 8.66% for the first, 30.3% for the second.

First: O=C(O)c1ccccc1CN1CCC(c2ccnc3ccnn23)CC1
Second: Cc1ncc(CN2CCC(c3ccnn3C)CC2)n1-c1ccccc1
The INHIBITION of the first is lower: -9.32% for the first, 77.2% for the second.

First: Cn1nccc1C1CCN(Cc2csc(-c3ncccn3)n2)CC1
Second: Cn1nccc1C1CCN(Cc2cnn(-c3ccccc3)n2)CC1
The INHIBITION of the first is lower: 11.1% for the first, 81.2% for the second.

Compared with `c1ccc(-n2ccc(CN3CCCC3Cn3cccn3)n2)cc1` (configuration not stated), `c1ccc(-n2ncc(CN3CCCC3Cn3cccn3)n2)cc1` (configuration not stated) is lower in INHIBITION: 36.4% for the first, -0.75% for the second.

First: c1ccc(-n2ccc(CN3CCOC(Cn4cncn4)C3)n2)cc1 (configuration not stated)
Second: Cn1nccc1C1CCN(Cc2ccn(-c3ccccc3)n2)CC1
The INHIBITION of the first is lower: 7.08% for the first, 74.2% for the second.

First: CC(C)C(=O)N1CCN(C(=O)N(C)C)CC2(CC(=O)N(C)C2)C1 (configuration not stated)
Second: COC1CCN(C(=O)COC(C)=O)CC(=O)N(C)c2ccccc21 (configuration not stated)
The INHIBITION of the first is higher: 39.8% for the first, 32.1% for the second.

Going from `CCn1c(Cn2cncn2)nnc1C1CCN(Cc2ccccn2)CC1` to `CN(CCc1ccccn1)C1CCCN(Cc2noc(C3CC3)n2)C1` (configuration not stated), the INHIBITION rises from 3.88% to 24.1%.

Going from `O=C(CCc1ccccc1)NC1CCC2(CCC(=O)N2)CC1` (configuration not stated) to `c1ccc(CNC2CCc3ncnn3C2)nc1` (configuration not stated), the INHIBITION falls from 2.58% to -0.847%.

Compared with `COCCCN1CCN(CCOC)C(C)C1` (configuration not stated), `CCCn1c(C)c(CC(=O)NCCOC)c2c1CC(C)(C)CC2=O` is higher in INHIBITION: -23.8% for the first, -3.72% for the second.

Compared with `COc1ccccc1OC1CN(c2ccncc2)C1`, `COc1ccccc1C(O)CNc1c(C#N)c(=O)n(C)c(=O)n1C` (configuration not stated) is higher in INHIBITION: 38.8% for the first, 46.2% for the second.

Going from `Cc1ccc(S(=O)(=O)NCCCN2CCC(O)CC2)cc1Cl` to `Cc1ccc(S(=O)(=O)NCCCN2CCC(O)CC2)c(F)c1`, the INHIBITION falls from 51.4% to 41.4%.

Compared with `Cc1cc(F)c(S(=O)(=O)NCCCN2CCC(O)CC2)cc1F`, `Cc1cc(F)cc(S(=O)(=O)NCCCN2CCC(O)CC2)c1` is higher in INHIBITION: -1.53% for the first, 25.1% for the second.

Compared with `Cn1ccc(C(=O)NCCOc2ccc3c(c2)OCO3)cc1=O`, `Cc1ccc(C(=O)Nc2ccc(N(C)C)nc2)n1C` is lower in INHIBITION: -3.54% for the first, -130% for the second.

First: Cc1nc(COC[C@@H]2CC[C@H]3[C@H](CCN3c3ncccn3)O2)cs1
Second: Cc1cc(NC2CCc3ncnn3C2)n2ncnc2n1 (configuration not stated)
The INHIBITION of the first is lower: 46.6% for the first, 57.7% for the second.

Going from `CC(=O)NS(=O)(=O)c1ccc(F)c(C(F)(F)F)c1` to `CC(C)C(=O)NS(=O)(=O)c1ccc(F)c(C(F)(F)F)c1`, the INHIBITION falls from 54.7% to 0.825%.

Going from `COC(C)C(=O)NS(=O)(=O)c1ccc(F)c(C(F)(F)F)c1` (configuration not stated) to `FC(F)(F)c1nc(NC2CCc3ncnn3C2)c2ccccc2n1` (configuration not stated), the INHIBITION falls from 19.5% to 2.25%.

Going from `COc1cc(Cl)c(NC(=O)c2cc3c([nH]c2=O)CCCC3=O)cc1OC` to `Cc1nc(SCC(=O)Nc2ccc(C(N)=O)cc2)c(C#N)c(C)c1C`, the INHIBITION rises from 43.6% to 48.7%.

Compared with `CCN(CC)C(=O)[C@@H]1C[C@@H](n2cc(-c3cccc(OC)c3)nn2)CN1`, `CCN(CC)C(=O)[C@@H]1C[C@H](n2cc(-c3cccc(OC)c3)nn2)CN1` is lower in INHIBITION: 53.3% for the first, 16.9% for the second.

Compared with `CCN(CC)C(=O)[C@@H]1C[C@@H](n2cc(-c3ccccn3)nn2)CN1`, `CC(C)c1nc2n(n1)CC(Nc1ncnc3ccccc13)CC2` (configuration not stated) is lower in INHIBITION: 85.4% for the first, 80.5% for the second.

First: CCn1nc(C)c(C(C)Nc2cc(C3CCNCC3)nc(C)n2)c1C (configuration not stated)
Second: Cc1cc(NC2CCc3nc(C)nn3C2)n2ncnc2n1 (configuration not stated)
The INHIBITION of the first is lower: -46.8% for the first, -12.5% for the second.

Compared with `CS(=O)(=O)CCCNC1CCCN(Cc2noc(C3CC3)n2)C1` (configuration not stated), `Cc1nc2n(n1)CC(Nc1ncnc3c1CCC3)CC2` (configuration not stated) is higher in INHIBITION: 19.5% for the first, 41.5% for the second.

Going from `CC(C)c1nc2n(n1)CC(NCc1cc3ccccc3o1)CC2` (configuration not stated) to `CC(C)c1nc2n(n1)CC(Nc1ncnc3c1CCC3)CC2` (configuration not stated), the INHIBITION rises from 43.2% to 48%.

First: c1nc2c(c(NC3CCc4ncnn4C3)n1)CCC2 (configuration not stated)
Second: c1ccc2c(NC3CCc4ncnn4C3)ncnc2c1 (configuration not stated)
The INHIBITION of the first is higher: 76.7% for the first, 63.8% for the second.

Compared with `c1nc2c(c(NC3CCC3)n1)CCNCC2`, `CCc1nc2n(n1)CC(Nc1cc(C)nc3ncnn13)CC2` (configuration not stated) is lower in INHIBITION: 17.2% for the first, 3.95% for the second.
